The values that follow come from PubChem BioAssay (NCI).

Compounds without any hit were thinned out: in the full panel of roughly 79,000, 15% have a hit. A number with no mark means an inactive call. Active and inactive are the calls of the source. No stated cut-off is given here; in the data, active means growth inhibition above about 70%; inactive means the rest.

Test [1] in a line: NCI Yeast Anticancer Drug Screen. Data for the rad50 strain (AID 155).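 Further: 0% = growth of vehicle-only cultures of the same strain.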 As to conditions: S. cerevisiae rad50 strain growth inhibition, hits give high values. The method in brief:
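DNA repair mutant yeast, compound exposure, growth read-out; inhibition is taken relative to vehicle.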

Test [2] in a line: NCI Yeast Anticancer Drug Screen. Data for the mec2-1 strain (AID 157). As to conditions: S. cerevisiae mec2-1 strain, hits give high values. The method in brief: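 Cells of the genetically defined mec2-1 yeast strain are incubated with test compound. Inhibition of growth is calculated against vehicle-treated controls.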
A short description of test [3]: NCI Yeast Anticancer Drug Screen. Data for the sgs1 mgt1 strain (AID 161).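 Further: 0% = growth of cultures given vehicle only.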 To be noted: S. cerevisiae sgs1 mgt1 strain, hits give high values. The method in brief: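 Mutant yeast exposed to compound; growth scored against vehicle-only wells.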
Test [4] is described as follows: NCI Yeast Anticancer Drug Screen. Data for the cln2 rad14 strain (AID 165).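 Further: 0% = growth equal to vehicle treated cultures.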 As to conditions: S. cerevisiae cln2 rad14 strain, hits give high values. The method in brief:
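The screen exposed genetically defined yeast (cln2 rad14) to test compounds and scored growth inhibition relative to vehicle-treated controls.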

Test [5] can be described thus: NCI Yeast Anticancer Drug Screen. Data for the bub3 strain (AID 167). As to conditions: S. cerevisiae bub3 mutant strain, hits give high values. The method in brief: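 In this screen, a yeast mutant lacking normal mitotic checkpoint function is challenged with compound. Relative growth versus vehicle gives the inhibition value.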
Test [6] in a line: NCI Yeast Anticancer Drug Screen. Data for the mlh1 rad18 strain (AID 175). To be noted: S. cerevisiae mlh1 rad18 strain growth inhibition, hits give high values. The method in brief:
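Compound-treated yeast growth, normalised to vehicle controls. Strain bears defined DNA repair mutations.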

Setting [7] is: at 5.0 µM (retest, dose inferred, filed as 0.5).
[8] abbreviates: at 50.0 µM (retest, dose inferred, filed as 5.0).

Consider `C[N+](C)(C)CC1CCCc2ccccc2C1=O` (configuration not stated), for which the growth inhibition is 22% in test [1] (setting [7]); 90% (active) in test [1] (setting [8]); 88% (active) in test [1] (at 50.0 µM); 20% in test [2] (setting [7]); 97% (active) in test [2] (setting [8]); 85.9% (active) in test [2] (at 50.0 µM). The growth inhibition in test [3] (setting [7]) is 17%; in test [3] (setting [8]), 88% (active); in test [3] (at 50.0 µM), 91.3% (active); in test [4] (setting [7]), 6%; in test [4] (setting [8]) it was 43%; in test [4] (at 50.0 µM) it was 81% (active). In addition, the growth inhibition in test [5] (setting [7]) was 32%; in test [5] (setting [8]) it was 99% (active); in test [5] (at 50.0 µM), 88.1% (active); in test [6] (setting [7]), 30%; in test [6] (setting [8]) it was 98% (active); in test [6] (at 50.0 µM), 90.5% (active).
With `O=c1oc2ccccc2c(O)c1C(C/C(CCN1CCCC1)=N/O)c1ccccc1` (configuration not stated), the growth inhibition in test [1] (setting [7]) was 28%; in test [1] (setting [8]), 28%; in test [1] (at 50.0 µM), 79.8% (active); in test [2] (setting [7]), 22%; in test [2] (setting [8]), 22%; in test [2] (at 50.0 µM) it was 81.7% (active). The growth inhibition in test [3] (setting [7]) was 16%; in test [3] (setting [8]), 16%; in test [3] (at 50.0 µM), 76.8% (active); in test [4] (setting [7]), -3%; in test [4] (setting [8]), -3%; in test [4] (at 50.0 µM), 64.2%. Moreover, the growth inhibition is 9% in test [5] (setting [7]); 9% in test [5] (setting [8]); 72.4% (active) in test [5] (at 50.0 µM); 10% in test [6] (setting [7]); 10% in test [6] (setting [8]); 79.2% (active) in test [6] (at 50.0 µM).
For `CNC1C(O)CC(OC2C/C=C(\C)C/C(C)=C/C=C/CCC(C)CNC(=O)/C=C/C=C/C2C)OC1C` (configuration not stated), the growth inhibition was -6% in test [1] (setting [7]); 99% (active) in test [1] (setting [8]); 14.4% in test [1] (at 50.0 µM); 19% in test [2] (setting [7]); 100% (active) in test [2] (setting [8]); 63.1% in test [2] (at 50.0 µM). Besides, the growth inhibition in test [3] (setting [7]) was 31%; in test [3] (setting [8]), 100% (active); in test [3] (at 50.0 µM), 98.3% (active); in test [4] (setting [7]), -14%; in test [4] (setting [8]) it was 99% (active); in test [4] (at 50.0 µM), 99.2% (active). The growth inhibition in test [5] (setting [7]) was 20%; in test [5] (setting [8]) it was 100% (active); in test [5] (at 50.0 µM), 99.5% (active); in test [6] (setting [7]), 18%; in test [6] (setting [8]), 100% (active); in test [6] (at 50.0 µM), 99.1% (active).
Regarding `O=S(=O)(F)c1cc(Cl)c(O)cc1Cl`, the growth inhibition was -143% in test [1] (setting [7]); 16% in test [1] (setting [8]); 78.3% (active) in test [1] (at 50.0 µM); -45% in test [2] (setting [7]); 48% in test [2] (setting [8]); 57.8% in test [2] (at 50.0 µM). The growth inhibition in test [3] (setting [7]) was -61%; in test [3] (setting [8]) it was 60%; in test [3] (at 50.0 µM), 79.6% (active); in test [4] (setting [7]), -41%; in test [4] (setting [8]), 47%; in test [4] (at 50.0 µM) it was 51.5%. In addition, the growth inhibition in test [5] (setting [7]) is -57%; in test [5] (setting [8]) it was 39%; in test [5] (at 50.0 µM), 78.2% (active); in test [6] (setting [7]), -114%; in test [6] (setting [8]), 45%; in test [6] (at 50.0 µM), 83.2% (active).
Consider `CCOC(=O)c1ccc(N=Cc2ccc(N(CCCl)CCCl)cc2C)cc1`, for which the growth inhibition in test [1] (setting [7]) was -4%; in test [1] (setting [8]) it was 15%; in test [1] (at 50.0 µM), 49.5%; in test [2] (setting [7]), 13%; in test [2] (setting [8]) it was 22%; in test [2] (at 50.0 µM) it was 16.4%. Also, the growth inhibition in test [3] (setting [7]) is 14%; in test [3] (setting [8]), 39%; in test [3] (at 50.0 µM), 67.7%; in test [4] (setting [7]) it was -8%; in test [4] (setting [8]) it was -15%; in test [4] (at 50.0 µM), 5.3%. The growth inhibition in test [5] (setting [7]) is -6%; in test [5] (setting [8]), 2%; in test [5] (at 50.0 µM) it was 17.2%; in test [6] (setting [7]), 25%; in test [6] (setting [8]) it was 73% (active); in test [6] (at 50.0 µM), 37.9%.
In the case of `O=C(O)C(O)(c1ccc(-c2ccccc2)cc1)c1ccc(-c2ccccc2)cc1`, the growth inhibition in test [1] (setting [7]) is 16%; in test [1] (setting [8]) it was 91% (active); in test [1] (at 50.0 µM), 96.4% (active); in test [2] (setting [7]) it was 13%; in test [2] (setting [8]), 93% (active); in test [2] (at 50.0 µM) it was 97% (active). Besides, the growth inhibition was 0% in test [3] (setting [7]); 95% (active) in test [3] (setting [8]); 96.2% (active) in test [3] (at 50.0 µM); 5% in test [4] (setting [7]); 93% (active) in test [4] (setting [8]); 95% (active) in test [4] (at 50.0 µM). Moreover, the growth inhibition in test [5] (setting [7]) was -12%; in test [5] (setting [8]), 93% (active); in test [5] (at 50.0 µM), 96.9% (active); in test [6] (setting [7]), 1%; in test [6] (setting [8]) it was 96% (active); in test [6] (at 50.0 µM), 96.8% (active).
For `Oc1c(Cl)cc(Cl)c2ccccc12`, the growth inhibition in test [1] (setting [7]) is 11%; in test [1] (setting [8]) it was 71% (active); in test [1] (at 50.0 µM), 86.5% (active); in test [2] (setting [7]), 7%; in test [2] (setting [8]), 38%; in test [2] (at 50.0 µM) it was 27.6%. Besides, the growth inhibition in test [3] (setting [7]) is 4%; in test [3] (setting [8]), 63%; in test [3] (at 50.0 µM), 91.5% (active); in test [4] (setting [7]), 5%; in test [4] (setting [8]) it was 14%; in test [4] (at 50.0 µM), -18.9%. Besides, the growth inhibition in test [5] (setting [7]) is 12%; in test [5] (setting [8]), 44%; in test [5] (at 50.0 µM) it was 9.2%; in test [6] (setting [7]), 13%; in test [6] (setting [8]), 74% (active); in test [6] (at 50.0 µM), 87% (active).
Regarding `CN(C)CC1(N)C(=O)NC(=O)NC1=O`, the growth inhibition is 3% in test [1] (setting [7]); 10% in test [1] (setting [8]); 75.7% (active) in test [1] (at 50.0 µM); 4% in test [2] (setting [7]); 11% in test [2] (setting [8]); 78% (active) in test [2] (at 50.0 µM). Moreover, the growth inhibition is 4% in test [3] (setting [7]); 8% in test [3] (setting [8]); 47.3% in test [3] (at 50.0 µM); -1% in test [4] (setting [7]); -1% in test [4] (setting [8]); 43.6% in test [4] (at 50.0 µM). Also, the growth inhibition in test [5] (setting [7]) is 0%; in test [5] (setting [8]), 8%; in test [5] (at 50.0 µM) it was 95.2% (active); in test [6] (setting [7]) it was -1%; in test [6] (setting [8]), 10%; in test [6] (at 50.0 µM) it was 46.2%.
As for `Cc1ccc([NH-])cc1C.Cc1ccc([NH-])cc1C.[Cl][Pt+2][Cl]`, the growth inhibition in test [1] (setting [7]) was 4%; in test [1] (setting [8]), 21%; in test [1] (at 50.0 µM) it was 34.2%; in test [2] (setting [7]), -1%; in test [2] (setting [8]), 9%; in test [2] (at 50.0 µM), 19.8%. Moreover, the growth inhibition was 5% in test [3] (setting [7]); 58% in test [3] (setting [8]); 62.5% in test [3] (at 50.0 µM); -8% in test [4] (setting [7]); 12% in test [4] (setting [8]); -32.4% in test [4] (at 50.0 µM). For the same compound, the growth inhibition in test [5] (setting [7]) is -8%; in test [5] (setting [8]), 4%; in test [5] (at 50.0 µM), 10.8%; in test [6] (setting [7]), 6%; in test [6] (setting [8]) it was 49%; in test [6] (at 50.0 µM), 81.5% (active).
